# Hits are enriched below; roughly 12% of the tested compounds scored in any of these assays.
# HP1b chromo inh: blocks HP1-beta chromodomain binding to methylated histone tails; P83916; AlphaScreen HP1-beta / biotin-H3K9me3 peptide binding; Potency, µM (titrated, usually from 114 µM), for the others: at the top dose activity change, negative = inhibition, most hits filed as inhibitors; 390,000 compounds, 0.56% hits; AID 540317; further: nearly all actives have a fitted effect of over 70% in size
#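 Compound inhibition of the preformed complex between 50 nM HP1-beta and 50 nM biotinylated H3K9me3 peptide was read by AlphaScreen. Buffer was PBS pH 7.4 with 0.01% Tween-20. Incubations ran 30 min at room temperature, with 10 ug/mL donor/acceptor beads.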
# G9a block: inhibitors of human histone lysine methyltransferase G9a. Q96KQ7. G9a H3K9 monomethylation, AlphaScreen, 2 h. Potency, µM (titrated, usually from 102 µM), without a hit: top-dose activity, negative = inhibition, actives largely listed as inhibitors. 350,000 compounds, 8.8% hits; further: on the % scale 0 is the no-effect control and ±100 the full control effect; nearly all actives have a fitted effect of over 75% in size
#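 Chemiluminescent proximity detection of H3K9 monomethylation, read after 10 min bead incubation in the dark. Reaction: 20 nM G9a, 500 nM biotin-H3K9 peptide, 20 uM SAM cofactor, 2 h, room temperature, following 15 min enzyme-compound preincubation.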
# BAZ2B block: BAZ2B (human) inhibition; Q9UIF8; AlphaScreen BAZ2B-H3K14Ac peptide displacement; Potency, µM (titrated, usually from 114 µM), for the others: top-dose activity change, negative = inhibition, hits mostly inhibitors; 360,000 compounds, 4.4% hits; AID 504333; further: on the % scale 0 is the no-effect control and ±100 the full control effect; nearly all actives have a fitted effect of over 60% in size
#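 AlphaScreen luminescence quantifies BAZ2B engagement of H3K14Ac peptide; the protein and biotinylated peptide are both at 50 nM final, buffer PBS pH 7.4 with 0.01% Tween-20, all steps at room temperature.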
# L3MBTL1 inh: L3MBTL1 (human) inhibition. Q9Y468. AlphaScreen L3MBTL1–H3K9me1 peptide binding. Potency, µM (titrated, usually from 57.1 µM), inactives show top-dose activity, negative = inhibition, most hits filed as inhibitors. 230,000 compounds, 0.66% hits; further: on the % scale 0 is the no-effect control and ±100 the full control effect; nearly all actives have a fitted effect of over 60% in size
#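 AlphaScreen assay: L3MBTL1 (50 nM final) was preincubated 30 min at room temperature with biotinylated H3(1-15)K9me1 peptide (75 nM final), then 30 min with library compounds; streptavidin donor and nickel chelate acceptor beads (10 ug/mL final) added, 30 min dark.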
# JMJD2A Tudor: JMJD2A Tudor domain (human) inhibition. AID 504339. Potency, µM (series often up to 114 µM), for inactives: at the top dose activity change, negative = inhibition, most hits filed as inhibitors. O75164. 390,000 compounds, 4.4% hits. AlphaScreen JMJD2A-Tudor / H3K4me3 peptide binding; further: on the % scale 0 is the no-effect control and ±100 the full control effect; nearly all actives have a fitted effect of over 50% in size
# Sfp inh: blocks B. subtilis Sfp PPTase activity | Q9F4F7 | 310,000 compounds, 3.5% hits | Potency, µM, for the others: largest response in the series, negative = inhibition, actives largely listed as inhibitors | Biochemical Sfp PPTase activity, qHTS | AID 1490;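 further: the enzyme is Sfp with the accession as filed and its product quenches rhodamine fluorescence; 0% = enzyme reaction without inhibitor and -100% = no enzyme wells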
#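 Step 1, compound plus 15 nM Sfp-PPTase, 15 min, room temperature. Step 2, add rhodamine-CoA (5 uM) and BHQ-2-YbbR (12.5 uM). Step 3, read 525/598 nm fluorescence at 0 and 30 min.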
# * = called active by the depositor; ? = inconclusive; . = no result shown; [ ] = dose if it differs, or a comment. The call rests on the fitted dose curve; in most records, active means well fitted curve in the direction sought with a large enough effect; inconclusive means small, poorly fitted or top-dose-only effect, or another doubt; inactive means no such curve, though single readings can be large; an effect the other way counts as inactive or inconclusive. Potency means the concentration at half of the fitted maximal effect.
SMILES,HP1b chromo inh,G9a block,BAZ2B block,L3MBTL1 inh,JMJD2A Tudor,Sfp inh
COc1ccc2[nH]c(C(=O)O)c(NS(=O)(=O)c3ccc(C)cc3C)c2c1,8%,40µM*,-30%,.,-29%,5%
O=C(CSc1nnc2ccccn12)NNC(=O)c1cccc([N+](=O)[O-])c1,38%,18%[12.7 µM],-7%,6%,-11%,.
COc1cccc(NC(=O)CSc2cc(C)c3ccccc3n2)c1,38%,1%[59 µM],11%,.,9%,.
C/C(=N\Nc1ccc(F)cc1F)c1cccs1,.,25µM*,28%,22%,.,11%
CCOc1ccc2[nH]c(=O)c(CN(Cc3ccco3)C(=O)c3ccc(Br)cc3)cc2c1,37%,?,-2%,-2%,-14%,40µM*
COc1ccc(-c2c(C#N)c(N)nc3sc(C(=O)c4ccccc4)c(N)c23)cc1,86%,50µM*,23%,13%,15%,-4%
O=C(Cc1ccc(Cl)cc1)Nc1ncc([N+](=O)[O-])s1,-5%,35µM*,-12%,7%,-31%,-19%
Cc1ccc(C2CC(=O)Oc3ccc(O)cc32)cc1 (stereo not drawn),.,11µM*,.,.,.,?
COc1ccc(NC(C)=O)cc1NC(=O)CSc1nnc(C2CCCCC2)n1N,47%,.,-12%,.,-1%,-7%
CC(C)(C)c1csc(NC(=O)CSc2nc3ccccc3c(=O)[nH]2)n1,7%,-1%[59 µM],-11%,-6%,-34%,5%
O=C1C=C(Nc2ccc(F)cc2)c2ccccc2C1=O,-15%,7.9µM*,?,-19%,-26%,.
Cn1cc(-c2ccccc2C(=O)O)c(=O)c2cc(Cl)ccc21,11%,-5%[2.33 µM],0%,.,-2%,10%
CCOC(=O)c1c(NC(=O)c2ccccc2C(=O)O)sc2c1CCCC2,18%,4%,-2%,-2%,-17%,13%
CN1C(=O)c2cccc3c(S(=O)(=O)Nc4cccc(C(=O)O)c4)ccc1c23,25%,-35%[59 µM],-8%,.,-10%,.
COc1ccc(/C=C2\CCc3ccccc3C2=O)cc1OC,3%,?,-32%,-1%,-26%,-16%
COC(=O)c1cc(NS(=O)(=O)c2ccc(N3CCCCCC3)c([N+](=O)[O-])c2)cc(C(=O)OC)c1,-25%,45µM*,?,-3%,?,-3%
Cc1nn(CCCC(=O)NCc2ccccc2)c(=O)c2cc3sccc3n12,19%,-3%[59 µM],5%,.,-16%,.
O=c1[nH]c2cc3c(cc2cc1C(c1nnnn1Cc1ccccc1)N1CCCCCC1)OCCO3 (stereo not drawn),26%,14µM*,9%,.,-5%,-22%
COc1ccc(N2CCN(Cc3cc(=O)oc4ccc(C)cc34)CC2)cc1,-4%,-22%,-3%,.,-27%,12%
Cc1cc(SCC(=O)c2ccccc2)nc(C)n1,39%,50µM*,9%,-1%,-6%,4%
COc1ccc(NC(=O)CN(C)C(=O)c2cc(-c3cccs3)nn2-c2ccccc2)cc1,5%,50µM*,-5%,-15%,-21%,.
COc1cc(NC(=O)Nc2cccc(Cl)c2)c(OC)cc1NC(=O)CN1CCCCC1,?,13µM*,40µM*,-6%,45µM*,4%
COc1ccc(N2CCN(C(=O)CS(=O)Cc3nc(-c4ccc(OC)c(OC)c4)oc3C)CC2)cc1 (stereo not drawn),16%,-25%,?,.,-23%,1%
COc1ccc(C2=CSC3=C(C(=O)c4cccc(S(=O)(=O)N(C)C)c4)CCN23)cc1,14%,8.9µM*,-27%,.,?,1%
COC(=O)C1=C(C(=O)OC)C(c2ccc(OC)c(OC)c2)c2sc(=O)[nH]c2S1 (stereo not drawn),-9%,28µM*,-34%,.,40µM*,20µM*
SMILES,HP1b chromo inh,G9a block,BAZ2B block,L3MBTL1 inh,JMJD2A Tudor,Sfp inh
CCOC(=O)C(Cc1c[nH]c2cc([N+](=O)[O-])ccc12)(NC(C)=O)C(=O)OCC,23%[57 µM],.,.,.,-20%,.
CCOC(=O)c1cnc(-n2nc(C)cc2C)nc1NCCc1ccccc1,46%,6%,9%,-4%,-20%,50µM*
O=C(Nc1cccs1)Nc1c(F)c(F)c(F)c(F)c1F,5%,25%[59 µM],?,-1%,-31%,45µM*
CC1CCC2C(=O)N(c3ccc(C(=O)NCc4ccccc4)cc3)C(=O)C2C1 (stereo not drawn),44%,11%[59 µM],0%,-1%,-14%[57.1 µM],3%
O=C1c2ccccc2C(=O)c2c1ccc1c(=O)n(C3CCCCC3)[nH]c21,-11%,7.9µM*,50µM*,-11%,25µM*,-12%
N=C(N)n1cccn1,.,?,.,.,.,50µM*
Cc1ccc(NC(=O)c2sc3nc(-c4ccc(F)cc4)cn3c2C)c(C)c1,21%[57 µM],5%[59 µM],2%,.,-16%,.
CO/N=C(/C(=O)N[C@@H]1C(=O)N2C(C(=O)O)=C(COC(N)=O)CS[C@H]12)c1ccco1,.,-2%[59 µM],.,.,.,-24%
CN(Cc1ccccc1)CC(O)COc1ccc(CNCc2nccn2C)cc1 (stereo not drawn),14%,.,56µM*,-22%,-15%[11.4 µM],-14%
CCOc1cc(/C=C2/SC(=S)N(C)C2=O)ccc1Oc1ccc([N+](=O)[O-])cc1[N+](=O)[O-],.,-27%,?,-7%,.,18%
O=Cc1ccccc1OCc1ccc2c(c1)OCO2,76%,.,62%,59%,27%,1%
Cc1ccc(OCCCC(=O)Nc2cc(S(=O)(=O)N3CCOCC3)ccc2N2CCOCC2)cc1,1%,56µM*,-5%,-7%,-18%,.
CCCCOc1ccc(CN2CCC(O)CC2)cc1,-29%,.,?,-5%,2.8µM*,79µM*
CC1(C)c2ssc(=S)c2-c2ccccc2N1C(=O)CSC1=NCCS1,?,25µM*,25µM*,14µM*,8.9µM*,-4%
Cc1nn(CCC(=O)NNC(=S)Nc2ccc(Cl)cc2)c(C)c1[N+](=O)[O-],-7%,10µM*,4%,15%[11.4 µM],-19%,3%
N#Cc1ccc(C(=O)NCC(=O)OC(C(=O)Nc2cc(C(F)(F)F)ccc2Cl)c2ccccc2)cc1 (stereo not drawn),.,.,.,.,-23%,.
O=S(=O)(O)O,.,?,.,.,.,-2%
COc1ccc(OC)c(NC(=O)CSc2cn(CC(=O)N3CCOCC3)c3ccccc23)c1,27%,5%[59 µM],-17%,.,-5%,.
CCCc1nc2nc(C)c(NS(=O)(=O)c3ccc(C)c(C)c3)c(=O)n2[nH]1,36%,0%[59 µM],0%,.,-6%,.
O=C(COC(=O)/C=C/c1cccc(F)c1)Nc1ccc(Cl)cn1,16%,-1%,-9%,11%,-12%,1%
COc1cc(NC(=O)C2CCN(S(=O)(=O)c3c(C)noc3/C=C/c3cccs3)CC2)cc(OC)c1,12%,-8%[59 µM],.,.,-16%,.

# Assay outcomes (PubChem)
